Screening data: PubChem BioAssay, Johns Hopkins Ion Channel Center
KCNQ2 pot = enhances the rat KCNQ2 potassium channel; actives 0.54% (n = 310,000); B-score at 10 µM; AID 2239; CHO-K1 KCNQ2, FluxOR thallium flux fluorescence; active compounds read high;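 active = fluorescence ratio B-score at least 3 SD of library B-scores, with initial fluorescence B-score within 3 of them, cut at about 5.3 in these data; same plate scores as AID 2156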;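 also: B-score of peak minus minimum over baseline fluorescence ratio after K+ and Tl+ stimulus; positive B-score means potentiation of KCNQ2 with more thallium influx and brighter signal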
KCNQ2 inh = blocks the rat KCNQ2 potassium channel; O88943; CHO-K1 KCNQ2, FluxOR thallium flux, 20 min; active compounds read low; B-score at 10 µM; actives 1.1% (n = 310,000); AID 2156;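 active = fluorescence ratio B-score at most minus 3 library SDs, with starting brightness B-score within 2 library SDs, cut at about -5.5 in these data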
Kir21 conf inh = confirmation of mouse Kir2.1 potassium channel inhibitors. shares compounds with KCNQ2 pot. Kir2.1-expressing cells, FluxOR thallium flux fluorescence; active compounds read low. Tl flux remaining, % of negative control (active compounds read low), % at 10 µM. actives 41% (n = 2,300);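 active = Primary-screen hit whose thallium flux fell at least 3 control SD below untreated wells in both duplicates, with normal baseline fluorescence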
HEK293 ctr = parental HEK293 activity in Kir2.1 inhibitor counter-screen | FluxOR signal as % of negative control (100 = no effect), % at 10 µM | actives 19% (n = 2,300) | parental HEK293 cells, FluxOR thallium flux fluorescence; 0% = unstimulated blank wells | shares compounds with KCNQ2 pot;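 active = dye signal at least 3 control SD above or below untreated wells in both duplicates, raw fluorescence within 3, either direction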;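 also: percent is based on the flux ratio of peak minus minimum fluorescence over baseline F0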
CHO-K1 Tl ctr = counter-screen for KCNQ2 potentiators: effect in parental CHO-K1 cells. actives 43% (n = 1,200). FluxOR thallium flux fluorescence; zero = vehicle mean+3SD, 100% = vehicle-minus-blank window. activity increase over 3SD of controls, % at 10 µM. AID 2282. shares compounds with KCNQ2 pot;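 active = signal rise of at least 3 SD above the untreated control mean, in both duplicate wells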;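 also: counter screen of KCNQ2 potentiator hits so any rise reflects channel-independent effects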
KCNQ1 sel pot = selectivity of KCNQ2 potentiators: effect on human KCNQ1; shares compounds with KCNQ2 pot; CHO KCNQ1 stable, FluxOR thallium flux fluorescence; beyond 3SD, as % of vehicle-control signal; activation over 3SD threshold, % at 10 µM; actives 28% (n = 1,200); AID 2283;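 active = fluorescence ratio rise of at least 3 SD of vehicle wells above their mean, in both replicate wells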
Target sequence (P51787 whole entry, looked up): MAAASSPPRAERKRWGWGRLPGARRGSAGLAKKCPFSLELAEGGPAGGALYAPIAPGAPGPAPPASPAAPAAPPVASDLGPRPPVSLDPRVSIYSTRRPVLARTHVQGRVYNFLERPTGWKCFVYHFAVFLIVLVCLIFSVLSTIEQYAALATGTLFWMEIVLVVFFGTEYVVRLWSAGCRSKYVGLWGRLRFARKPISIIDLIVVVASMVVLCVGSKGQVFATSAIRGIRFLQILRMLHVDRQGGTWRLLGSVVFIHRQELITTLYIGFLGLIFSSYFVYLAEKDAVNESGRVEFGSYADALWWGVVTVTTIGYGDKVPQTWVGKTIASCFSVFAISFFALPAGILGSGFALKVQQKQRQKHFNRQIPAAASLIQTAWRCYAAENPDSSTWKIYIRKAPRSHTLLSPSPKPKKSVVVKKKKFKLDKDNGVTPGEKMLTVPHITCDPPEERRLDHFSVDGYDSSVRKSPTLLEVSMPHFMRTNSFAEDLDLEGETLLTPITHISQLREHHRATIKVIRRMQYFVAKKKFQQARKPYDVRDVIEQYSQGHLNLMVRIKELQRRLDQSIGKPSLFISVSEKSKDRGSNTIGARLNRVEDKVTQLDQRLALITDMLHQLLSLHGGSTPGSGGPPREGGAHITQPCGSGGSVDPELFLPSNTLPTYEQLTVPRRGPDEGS
KCNQ2 pot conf = confirmation of rat KCNQ2 potassium channel potentiators; shares compounds with KCNQ2 pot; CHO-KCNQ2 cells, FluxOR thallium flux fluorescence; potentiation, less the hit threshold, % at 10 µM; actives 68% (n = 1,200); AID 2287;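 active = fluorescence ratio rising 3 SD or more over the vehicle control mean in both replicates, plus primary screen hit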;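 also: peak minus minimum thallium fluorescence divided by baseline after K/Tl stimulus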
Kir21 spec = tests whether KCNQ2 potentiators also affect mouse Kir2.1 | shares compounds with KCNQ2 pot | HEK293 Kir2.1, FluxOR thallium flux fluorescence | activity over 3SD threshold, % at 10 µM | actives 2% (n = 1,200) | AID 2345;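 active = fluorescence ratio rise of at least 3 SD above the vehicle-control mean, seen in both replicates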
KCNQ2 W236L pot = KCNQ2 potentiators acting on retigabine-insensitive rat KCNQ2 W236L mutant; shares compounds with KCNQ2 pot; CHO KCNQ2-W236L, automated patch clamp current; current increase over 3SD of negative controls (%), active compounds read high, % at 25 µM; actives 10% (n = 940);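 active = current increase at least 3 SD of the untreated controls above them in both duplicate recordings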
Hits are given with their value. This is a sample that favours compounds with a hit; in the whole collection about 1.6% have one here.

How did CCCCc1ccc(/C(C)=N/NC(=O)C2CCCC2)cc1 do in these assays?
KCNQ2 inh: inactive

How did CC(C)(C)c1ccc(OCCN2CCCC2)cc1 do in these assays?
KCNQ2 inh: inactive

How did O=C(N/N=C/c1ccc(COc2ccc(Br)cc2)o1)c1ccc2c(c1)OCO2 do in these assays?
KCNQ2 pot: 5.7; KCNQ2 inh: inactive; Kir21 conf inh: inactive; HEK293 ctr: inactive; CHO-K1 Tl ctr: inactive; KCNQ1 sel pot: inactive; KCNQ2 pot conf: inactive; Kir21 spec: inactive

What do the screens show for `O=c1c2cc(Cl)ccc2nc(-c2ccccc2)n1O`?
KCNQ2 pot: 6.5; KCNQ2 inh: inactive; Kir21 conf inh: inactive; HEK293 ctr: 326%; CHO-K1 Tl ctr: 5.6; KCNQ1 sel pot: 9.7; KCNQ2 pot conf: 38; Kir21 spec: inactive; KCNQ2 W236L pot: inactive

What do the screens show for `CN(Cc1ccccc1)CC1CCCN(CCc2ccccc2F)C1` (configuration not stated)?
KCNQ2 inh: inactive

Results for Cc1ccccc1NC(=O)CC(O)(C(F)(F)F)C(F)(F)F ?
KCNQ2 pot: inactive; KCNQ2 inh: inactive

How did CCc1nc(SCC(=O)N2CCC(C)CC2)c2c(=O)n(C)c(=O)n(C)c2n1 do in these assays?
KCNQ2 pot: 16; KCNQ2 inh: inactive; Kir21 conf inh: inactive; HEK293 ctr: inactive; CHO-K1 Tl ctr: inactive; KCNQ1 sel pot: inactive; KCNQ2 pot conf: 81; Kir21 spec: inactive; KCNQ2 W236L pot: inactive

What do the screens show for `O=C(Cn1ncc2c3ccccc3n(Cc3ccccc3F)c2c1=O)NCC1CCCO1` (configuration not stated)?
KCNQ2 pot: 5.97; KCNQ2 inh: inactive; Kir21 conf inh: inactive; HEK293 ctr: inactive; CHO-K1 Tl ctr: 21.9; KCNQ1 sel pot: inactive; KCNQ2 pot conf: inactive; Kir21 spec: inactive; KCNQ2 W236L pot: inactive

Results for COc1ccc(S(=O)(=O)Nc2c(O)ccc3ccccc23)cc1OC ?
KCNQ2 pot: 8; KCNQ2 inh: inactive; Kir21 conf inh: inactive; HEK293 ctr: inactive; CHO-K1 Tl ctr: 29; KCNQ1 sel pot: 1.9; KCNQ2 pot conf: 23; Kir21 spec: inactive; KCNQ2 W236L pot: inactive

Results for CCCc1cc(=O)oc2cc(C)cc(OCC(=O)Nc3ccc(CN4CCOCC4)cc3)c12 ?
KCNQ2 pot: inactive; KCNQ2 inh: inactive

What do the screens show for `O=C(NCC1CCCO1)C(=O)N/N=C/c1ccc(OCc2ccccc2Cl)cc1` (configuration not stated)?
KCNQ2 pot: inactive; KCNQ2 inh: inactive

How did CCCCc1ccc(NC(=O)CC(C)C)cc1 do in these assays?
KCNQ2 pot: 7.4; KCNQ2 inh: inactive; Kir21 conf inh: inactive; HEK293 ctr: 279.5%; CHO-K1 Tl ctr: inactive; KCNQ1 sel pot: inactive; KCNQ2 pot conf: 94.0; Kir21 spec: inactive; KCNQ2 W236L pot: inactive

What do the screens show for `CCCN(CCC)c1nc(-c2ccccn2)nc2ccccc12`?
KCNQ2 inh: inactive

How did CCc1cccc(N(CC(=O)NC2CCCCC2)C(=O)c2csnn2)c1 do in these assays?
KCNQ2 pot: inactive; KCNQ2 inh: inactive

What do the screens show for `COC(=O)c1ccccc1C(=O)N1CCC(CCC(=O)NC2CC2)CC1`?
KCNQ2 inh: inactive

Results for COc1ccc(CNC(=O)CN(C)Cc2ccc(SC)cc2)cc1 ?
KCNQ2 inh: inactive; Kir21 conf inh: inactive; HEK293 ctr: inactive

Results for COc1ccc(C(=O)NCCc2nnc3ccc(SCC(=O)Nc4ccccc4F)nn23)cc1 ?
KCNQ2 pot: inactive; KCNQ2 inh: inactive

Results for CCc1nnc2c(NCCc3ccc(OC)c(OC)c3)nc3ccccc3n12 ?
KCNQ2 pot: 11; KCNQ2 inh: inactive; Kir21 conf inh: inactive; HEK293 ctr: inactive; CHO-K1 Tl ctr: 9.6; KCNQ1 sel pot: inactive; KCNQ2 pot conf: inactive; Kir21 spec: inactive

How did CCOC(=O)[C@@H]1[C@H]2COc3ccccc3[C@H]2N2C(=O)N(c3ccc(C(F)(F)F)cc3)C(=O)[C@]12C do in these assays?
KCNQ2 inh: inactive
